In the library only some 1.1% were active in any assay of this set; here they are far more common.
SRC2 inh – inhibits human steroid receptor coactivator 2. Q15596. HEK293 GAL4-SRC2 luciferase reporter, luminescence. inhibition, % at 9 µM. 370,000 compounds, 0.17% hits;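 active = inhibition above the mean inhibition of all tested compounds plus 3 SD, set per campaign, cut at about 52% in these data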
GalR3 antagonist – antagonists of human GalR3; AID 651719; inhibition, % at 3 µM; HEK293 GalR3-CNG cAMP membrane potential fluorescence; galR3 body fused to GalR1 C-terminus; O60755; 360,000 compounds, 0.44% hits;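 active = inhibition above the screen-wide average plus 3 SD, cut at about 13% in these data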;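 note: forskolin and galanin both at EC90 stimulate the cells; cAMP rise reported by CNG channel membrane potential dye signal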
LRH-1 inv ag – NR5A2 inverse agonism in reporter assay; O00482; HEK293T StAR-luciferase reporter, LRH-1 transfected, 24 h; inhibition, % at 3.6 µM; 360,000 compounds, 0.13% hits; AID 602396;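 active = inhibition above the mean inhibition of all tested compounds plus 3 SD, cut at about 73% in these data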
Target sequence (O00482 whole entry, looked up): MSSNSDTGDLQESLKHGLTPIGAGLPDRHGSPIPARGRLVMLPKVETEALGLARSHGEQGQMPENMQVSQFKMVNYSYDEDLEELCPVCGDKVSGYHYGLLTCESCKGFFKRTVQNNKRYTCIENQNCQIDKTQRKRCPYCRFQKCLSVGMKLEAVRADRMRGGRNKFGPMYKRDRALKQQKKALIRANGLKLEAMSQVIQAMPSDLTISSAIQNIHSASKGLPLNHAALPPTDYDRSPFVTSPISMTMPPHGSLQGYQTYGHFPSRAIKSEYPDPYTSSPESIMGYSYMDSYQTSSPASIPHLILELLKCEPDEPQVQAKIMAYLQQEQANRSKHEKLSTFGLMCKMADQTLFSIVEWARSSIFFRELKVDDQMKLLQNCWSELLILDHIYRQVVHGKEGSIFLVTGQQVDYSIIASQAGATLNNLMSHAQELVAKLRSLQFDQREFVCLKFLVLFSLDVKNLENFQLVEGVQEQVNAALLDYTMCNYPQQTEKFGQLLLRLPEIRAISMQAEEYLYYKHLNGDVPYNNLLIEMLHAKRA
COUP-TFII inh – inhibitors of human COUP-TFII (NR2F2). P24468. HEK293T NGFI-A luciferase reporter, luminescence. inhibition, % at 8.6 µM. 370,000 compounds, 0.7% hits. AID 686940;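 active = inhibition above a per-plate cutoff, mean inhibition of test wells between control levels plus 3 SD, cut at about 38% in these data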;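 note: cells cotransfected with COUP-TFII expression vector driving the NGFI-A reporter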
NCOA1 inh – inhibitors of human steroid receptor coactivator 1 (SRC1); Q15788; HEK293 GAL4-SRC1 luciferase reporter, luminescence; inhibition, % at 3.6 µM; 360,000 compounds, 0.12% hits;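 active = inhibition above the campaign mean plus 3 SD, with each screening campaign given its own cutoff, cut at about 60% in these data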
SRC3 inh – inhibitors of human steroid receptor coactivator 3 (SRC3) | HEK293 GAL4-SRC3 luciferase reporter, luminescence | inhibition, % at 3.6 µM | 360,000 compounds, 0.17% hits;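 active = inhibition above a per-campaign cutoff, the mean of all compounds plus 3 SD, cut at about 60% in these data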;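 note: higher means less SRC3-driven luciferase light from the GAL4 reporter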
VP16 Luc counter – counter-screen for COUP-TFII antagonists: inhibitors of VP16 | shares compounds with COUP-TFII inh | 2,500 compounds, 25% hits | inhibition, % at 8.5 µM | HEK293 Gal4-VP16 luciferase reporter, luminescence | AID 687007; in the data active = inhibition above about 13%
NR2F2 inh conf – COUP-TFII (NR2F2) inhibition, confirmation assay; shares compounds with COUP-TFII inh; HEK293 NGFI-A luciferase reporter, luminescence; inhibition, % at 8.5 µM; 2,500 compounds, 45% hits;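 active = mean inhibition over three repeats above a set limit taken from the earlier primary screen, cut at about 38% in these data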
Of the large screens only hits and unclear results are named; the others gave an inactive call (follow-up assays come after a bar, where shown).

O=C(NCCN1CCC(n2c(=O)[nH]c3cc(Cl)ccc32)CC1)c1ccc(F)cc1	none (no result: LRH-1 inv ag, NCOA1 inh, SRC3 inh)
O=C(Nc1ccccc1C(=O)O)c1cc(S(=O)(=O)N2CCCCC2)c(Cl)cc1Cl	COUP-TFII inh 40 | VP16 Luc counter inactive | NR2F2 inh conf inactive
Cc1ccc(OCC(=O)c2cc(C)n(CC(F)(F)F)c2C)c([N+](=O)[O-])n1	none
CC(Sc1nc2ccccc2c(=O)n1C)C(=O)N(C)C1CCCCC1 (stereo unspecified)	COUP-TFII inh 46.3 | VP16 Luc counter inactive | NR2F2 inh conf inactive
c1ccc(-c2csc3ncnc(NCCCN4CCOCC4)c23)cc1	none
COc1ccc2nc(NC(=O)c3ccccc3C(=O)O)sc2c1	none
CC(C)(C)c1ccc2c(c1)OC(C(=O)N/N=C\c1ccc[nH]1)CO2 (stereo unspecified)	none
Cc1cccc(Nc2c3c(nc4ncnn24)CCC3)c1	none
CCCOc1ccc(/C=N/Nc2ccccc2[N+](=O)[O-])c(O)c1	COUP-TFII inh 44 | VP16 Luc counter inactive | NR2F2 inh conf 46
COC(=O)C1=C(C)N(Cc2ccc(C(F)(F)F)cc2)C(=NCc2ccccc2C(F)(F)F)NC1c1cccc(Cl)c1 (stereo unspecified)	none (no result: LRH-1 inv ag, NCOA1 inh, SRC3 inh)
CCCCCCCCN1C(=O)[C@@H](CC(=O)N2CCN(C(=O)OCC)CC2)C[C@@]2(C(=O)OC)C1=C[C@H](COCc1ccccc1)O[C@@H]2C	none (no result: GalR3 antagonist, LRH-1 inv ag, NCOA1 inh, SRC3 inh)
C[n+]1c2n(c3ccccc31)N=C(c1ccc(Br)cc1)CS2	COUP-TFII inh 48.5 | VP16 Luc counter 19.8 | NR2F2 inh conf 50.9
CC(C)n1cnc2c(Nc3cccc(Cl)c3)nc(NCCCO)nc21	none
S=c1nc(Cc2ccccc2)[nH]c2ccccc12	none
Cc1cccc(OCC(=O)Nc2ccc3c(c2)nc(CCN2CCN(c4ccccn4)CC2)n3C)c1	COUP-TFII inh 52.2 | VP16 Luc counter inactive | NR2F2 inh conf inactive
CC(C)Cn1c(N)c(C(=O)COC(=O)CC23CC4CC(CC(C4)C2)C3)c(=O)n(C)c1=O	COUP-TFII inh 45 | VP16 Luc counter inactive | NR2F2 inh conf 57
Cc1ccc(-c2csc(=Nc3cccnc3)n2CCCn2ccnc2)cc1C	SRC2 inh 62.4, COUP-TFII inh 55.2, NCOA1 inh 62.8 | VP16 Luc counter 18.3 | NR2F2 inh conf 44.8
CC[n+]1c(C=C2C=C(C)OC(C)=C2)sc2ccccc21	LRH-1 inv ag 75.6, COUP-TFII inh 76.8, SRC3 inh 67.9 | VP16 Luc counter inactive | NR2F2 inh conf 64.0
COC(=O)C1CN(Cc2ccc(F)cc2)CCS(=O)(=O)N1Cc1ccc(C)cc1 (stereo unspecified)	none (no result: GalR3 antagonist, LRH-1 inv ag, NCOA1 inh, SRC3 inh)
Cc1ccc(-n2c(SCC(=O)Nc3ccccc3-c3ccccc3)nnc2-c2ccccc2)cc1	none (no result: GalR3 antagonist, LRH-1 inv ag, NCOA1 inh, SRC3 inh)
CCCCCCCCNS(=O)(=O)/C=C/c1ccccc1CNC(=O)OC(C)(C)C	none (no result: GalR3 antagonist, LRH-1 inv ag, NCOA1 inh, SRC3 inh)
CC1CCCN(c2cccc3c2S(=O)(=O)N(Cc2cccc(F)c2)[C@@H](C)[C@H](c2ccccc2)O3)C1 (stereo partly specified)	none (no result: LRH-1 inv ag, NCOA1 inh, SRC3 inh)
c1ccc(-c2cccc(CNc3nc(-c4ccccn4)nnc3-c3ccccc3)c2)cc1	COUP-TFII inh 50.9 (no result: SRC2 inh, GalR3 antagonist, LRH-1 inv ag, NCOA1 inh, SRC3 inh) | VP16 Luc counter inactive | NR2F2 inh conf inactive
O=C(OC12CCCN(C1)/C(=C/c1ccc(Cl)cc1)C2)c1ccc(F)cc1 (stereo unspecified)	none (no result: GalR3 antagonist, LRH-1 inv ag, NCOA1 inh, SRC3 inh)
CCOC(=O)N1CCN(C(=O)CSCC(=O)Nc2nc(-c3ccc(-c4ccccc4)cc3)cs2)CC1	COUP-TFII inh 68.1 (no result: GalR3 antagonist) | VP16 Luc counter inactive | NR2F2 inh conf 70.5
CC1(C(=O)Nc2ccc3[nH]ncc3c2)CCN1C(=O)Cc1ccc(-c2ccccc2)cc1 (stereo unspecified)	COUP-TFII inh 47 | VP16 Luc counter inactive | NR2F2 inh conf inactive
CN(C(=O)c1cccc(NC(=O)Cc2ccc(NC(=O)C3CCN(C(=O)CCc4ccccc4)CC3)cc2)c1)C1CCCC1	none (no result: LRH-1 inv ag, NCOA1 inh, SRC3 inh)
Cn1c(CCN2CCN(c3ccccn3)CC2)nc2cc(NC(=O)COc3ccc(Cl)cc3)ccc21	COUP-TFII inh 61.0 | VP16 Luc counter inactive | NR2F2 inh conf 59.5
CCOC(=O)[C@@]12CCCC3=C1N(CCC3)C(=O)[C@H]2CC(=O)NCCC(C)C	none (no result: GalR3 antagonist, LRH-1 inv ag, NCOA1 inh, SRC3 inh)
CCOCCCNC(=O)C1CCC(CNS(=O)(=O)c2ccc(F)cc2)CC1 (stereo unspecified)	none
CCCCS(=O)(=O)N1CCCc2nc(-c3ccc(F)cc3)ccc21	none (no result: LRH-1 inv ag, NCOA1 inh, SRC3 inh)
CCOC(=O)CC[C@H]1CC[C@]2(CCCN(C(=O)c3ccco3)C2)O1	none (no result: GalR3 antagonist, LRH-1 inv ag, NCOA1 inh, SRC3 inh)
O=C(N/N=C/c1ccc([N+](=O)[O-])s1)c1ccccc1Br	none
O=C1NCCN1CCN1CCC(c2cn(-c3ccc(F)cc3)c3ccc(Cl)cc23)CC1	COUP-TFII inh 43 (no result: GalR3 antagonist, LRH-1 inv ag, NCOA1 inh, SRC3 inh) | VP16 Luc counter inactive | NR2F2 inh conf inactive
COc1ccc(-c2coc3c(C(=O)Nc4cccnc4)cccc23)c(C)c1	COUP-TFII inh 55 | VP16 Luc counter inactive | NR2F2 inh conf inactive
COc1cc(OC)c(OC)cc1CNc1cc(C)ccc1OC	COUP-TFII inh 39 | VP16 Luc counter inactive | NR2F2 inh conf inactive
O=C(CCl)Nc1ccc(C(=O)NCC2COc3ccccc3O2)cc1 (stereo unspecified)	COUP-TFII inh 39.9 (no result: GalR3 antagonist, LRH-1 inv ag, NCOA1 inh, SRC3 inh) | VP16 Luc counter 66.6 | NR2F2 inh conf inactive
Cc1cccc(-c2nnc3n2N=C(c2ccccc2)CS3)c1	none
CCC(C)NC(=S)Nc1ccc(C(=O)OC)cc1 (stereo unspecified)	COUP-TFII inh 39.0 | VP16 Luc counter inactive | NR2F2 inh conf inactive
CCc1cccc(CC)c1NC(=O)CSc1nc2ccc(N3C(=O)C4C5C=CC(C5)C4C3=O)cc2s1 (stereo unspecified)	COUP-TFII inh 39.4 | VP16 Luc counter inactive | NR2F2 inh conf inactive
O=C(Nc1ccccc1)/C(=C/c1ccccc1)NC(=O)c1ccco1	none
CC(=O)N1CCN(C(=O)CCn2nnc3ccccc32)CC1	none (no result: GalR3 antagonist, LRH-1 inv ag, NCOA1 inh, SRC3 inh)
C[C@@H]1COc2cc(Br)ccc2S(=O)(=O)N1Cc1cn(Cc2ccc(Cl)cc2)nn1	none (no result: GalR3 antagonist, LRH-1 inv ag, NCOA1 inh, SRC3 inh)
CC(=O)Nc1ccc(C(=O)N/N=C/c2ccccc2OCc2ccccc2)cc1	none
COc1ccc(/C=C/c2nc3ccccc3n2C)cc1	SRC2 inh 58, COUP-TFII inh 64 | VP16 Luc counter inactive | NR2F2 inh conf 39
CCCNC(=O)c1csc2c1CCCCC2	none
CCOC(=O)c1cnc(-n2nc(C)cc2C)nc1NC1CCCC1	COUP-TFII inh 44.3 | VP16 Luc counter inactive | NR2F2 inh conf 56.2

Screening data (PubChem BioAssay)
